# Compounds with a hit are over-represented: about 9.3% of the library has one in this group of screens.
# NPC1 prom act = qHTS Assay for NPC1 Promoter Activators; Huh7 NPC1 promoter luciferase reporter, 24 h; Potency, µM (doses to about 9.22 µM), without a hit: at the top dose activation, hits mostly activators; hit rate 2.4% among 320,000; also: % of control where 0% means no effect; nearly all actives have a fitted effect of over 60% in size
#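 Readout is luciferase luminescence, reflecting NPC1 promoter activation in stably transfected Huh7 cells after 24 h compound exposure at 37 °C in reduced-serum medium with 10% FBS.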
# ELG1 DNA repair = qHTS screen for small molecules that inhibit ELG1-dependent DNA repair in human embryonic kidney (HEK293T) cells expressing luciferase-tagged ELG1. HEK293T ELG1-luciferase reporter, luminescence, 16 h; DNA damage induced by 5-fluorouridine. Potency, µM (top dose mostly 46.1 µM), inactives show at the top dose activity change, negative = inhibition, usual class: inhibitors. hit rate 2.3% among 330,000; also: % is scaled to controls: 0 for no effect and ±100 for the full control effect; nearly all actives have a fitted effect of over 55% in size
#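 5-Fluorouridine DNA damage + compound/DMSO, 2,000 cells/well, 16 h, 37 °C/5% CO2. ONE-Glo, 30 min RT, luminescence. Readout = decrease in reporter signal.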
# SMN2 splice enh = qHTS Assay for Enhancers of SMN2 Splice Variant Expression; AID 1458, 2008; hit rate 2.8% among 210,000; Potency, µM (top dose mostly 46.1 µM), for inactives: at the top dose activity change, positive = activation, hits mostly activators; HEK293 SMN2-luciferase splicing reporter, luminescence, 30-36 h; also: % of control where 0% means no effect; nearly all actives have a fitted effect of over 55% in size
#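 qHTS luciferase splicing reporter: luminescence rises when SMN2 exon 7 is included in transfected HEK293 cells. Compound exposure lasted 30-36 h at 37C, with 4.5 mM final sodium butyrate as control, followed by a ONE-Glo read.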
# FLuc counter = qHTS profiling assay for firefly luciferase inhibitor/activator using purifed enzyme and Km concentrations of substrates (counterscreen for miR-21 project). Luciferin 4-monooxygenase (Photinus pyralis), P08659. purified FLuc, Km substrates, luminescence inhibition. Potency, µM (series often up to 57.5 µM), for the others: at the top dose activity change, negative = inhibition, most hits filed as inhibitors. hit rate 6.9% among 360,000. AID 588342, 2011;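 also: plate controls were vehicle for no effect and reference inhibitor for full effect; nearly all actives have a fitted effect of over 55% in size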
# Target sequence (P08659 whole entry, looked up): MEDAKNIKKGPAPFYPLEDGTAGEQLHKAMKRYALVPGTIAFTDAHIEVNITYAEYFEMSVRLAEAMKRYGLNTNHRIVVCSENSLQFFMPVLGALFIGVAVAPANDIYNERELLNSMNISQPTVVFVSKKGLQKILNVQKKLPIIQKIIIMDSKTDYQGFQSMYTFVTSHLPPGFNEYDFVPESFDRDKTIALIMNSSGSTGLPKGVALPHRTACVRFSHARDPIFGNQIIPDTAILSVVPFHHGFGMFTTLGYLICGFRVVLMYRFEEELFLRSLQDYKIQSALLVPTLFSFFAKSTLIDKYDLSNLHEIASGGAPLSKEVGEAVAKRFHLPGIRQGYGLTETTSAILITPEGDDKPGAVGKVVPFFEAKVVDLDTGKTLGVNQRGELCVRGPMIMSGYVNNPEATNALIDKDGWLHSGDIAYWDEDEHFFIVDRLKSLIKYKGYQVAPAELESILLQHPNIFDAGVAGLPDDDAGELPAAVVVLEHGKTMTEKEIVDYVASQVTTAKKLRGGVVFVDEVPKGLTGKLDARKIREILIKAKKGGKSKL
#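 Purified P. pyralis luciferase (10nM final) with 10uM D-luciferin and 10uM ATP (Km levels) in 50mM Tris acetate pH 7.5, 10mM Mg acetate, 0.01% Tween-20, 0.05% BSA; qHTS 6-point titration, ~60 µM downward; luminescence read.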
# ELG1 genotoxic = qHTS screen for small molecules that induce genotoxicity in human embryonic kidney (HEK293T) cells expressing luciferase-tagged ELG1; HEK293T ELG1-luciferase reporter, luminescence, 16 h; Potency, µM (titrated, usually from 46 µM), inactives show top-dose activity change, positive = activation, hits mostly activators; hit rate 1.3% among 330,000; also: % of control where 0% means no effect; nearly all actives have a fitted effect of over 60% in size
#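 Reporter readout depends on ELG1 protein level, which increases with genetic stress. After 16 hr compound exposure at 37 °C, luciferase activity was quantified using ONE-Glo.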
# Rab9 promoter act = qHTS Assay for Rab9 Promoter Activators | Potency, µM (doses to about 9.22 µM), inactives show top-dose activation, negative = inhibition, most hits filed as activators | Huh7 Rab9 promoter-luciferase reporter, luminescence, 24 h | hit rate 2.8% among 320,000; also: % of control where 0% means no effect; nearly all actives have a fitted effect of over 60% in size
#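 Promoter activation is measured as luciferase luminescence in Huh7 cells stably transfected with a Rab9 promoter–luciferase construct, following 24 h compound exposure at 37 °C and 10 min reagent incubation at ambient temperature.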
# Starred values were filed as active, the others as inactive; ? = inconclusive; . = no result given; [ ] = dose if it differs, or a comment. Calls follow the shape of the dose curve; as a rule, active = well fitted curve in the direction sought with a large enough effect; inconclusive = small, poorly fitted or top-dose-only effect, or another doubt; inactive = no such curve, though single readings can be large; an effect the other way counts as inactive or inconclusive. Potency is read from the fitted curve at half-maximal effect.
SMILES,NPC1 prom act,ELG1 DNA repair,SMN2 splice enh,FLuc counter,ELG1 genotoxic,Rab9 promoter act
O=C(Nc1ccc(Oc2nnc(-c3ccccc3)c3ccccc23)cc1)c1ccccc1,-3%,23µM*,-2%,-1%,-2%,1%
Cc1ccc(-c2cc(C(F)(F)F)n3ncc(C(=O)N4CCCc5ccccc54)c3n2)cc1,-6%,16%,-16%,0%,8%,-3%
COCc1cc(C)nc2sc(C(=O)Nc3ccccc3Br)c(N)c12,15%,17%,.,8.5µM*,7%,21%
O=C(COC(=O)c1c(F)cccc1F)c1ccc[nH]1,4%,19%,.,17µM*,4%,13%
O=C(O)CCC(=O)NNC(=O)c1ccc(-c2ccccc2)cc1,-1%,17%,26%,19µM*,2%,1%
COC(=O)C1CCN(S(=O)(=O)c2cc3c4c(c2)CCN4C(=O)CC3)CC1,1%,1%,.,1%,0%,1%
CC(C)CC(=O)Nc1ccc(-c2cn3ccsc3n2)cc1,1.4µM*,?,10µM*,1.2µM*,1.2µM*,0.56µM*
Cc1ccc(Cl)cc1N(CC(=O)NCc1ccccc1)S(C)(=O)=O,-1%,-1%,.,0%,0%,-1%
O=C(Nc1ccccc1)Nc1ccccc1C(=O)NCc1ccccc1,5%,?,1%,21µM*,1%,15%
COc1ccc(-c2csc(NC(=O)c3ccccc3F)c2C(=O)O)cc1,?,26%,.,24µM*,-4%,17%
Cc1cccc(C(=O)N2CCCC(CCC(=O)N3CCN(c4ccccn4)CC3)C2)c1C (centres undefined),-24%,?,.,-1%,-16%,-7%
O=C(COC(=O)c1cncc(Br)c1)NCc1ccc2c(c1)OCO2,-1%,-6%,-4%,6%,-5%,-8%
Cc1cc2c(c(=O)o1)C(CCC1CCCCC1)C(C#N)=C(N)O2 (centres undefined),-1%,7%,.,1%,3%,10%
O=C(Nc1nc2ccccc2[nH]1)c1ccccc1OC(F)F,0.79µM*,?,.,0.95µM*,?,0.5µM*
CCCn1c(/N=C/c2c[nH]c3ccccc23)nc2ccccc21,3%,2%,-17%,2.7µM*,-1%,0%
CCOc1ccc(-c2cc(CCCC(=O)NCCc3ccc(SC)cc3)no2)cc1,.,.,12%,12µM*,.,.
Cc1oc2ncn(CC(C)C)c(=O)c2c1C(=O)NCCCN1CCCCC1C (centres undefined),.,.,.,-1%,.,.
COc1ccc(NC(=O)c2ccc(S(=O)(=O)N(C)c3ccccc3)cc2)cn1,-5%,10µM*,.,-1%,-11%,-1%
O=c1c2cc(-c3ccccc3)sc2nc2n1N=C(c1ccccc1)CS2,2µM*,?,.,1.9µM*,17%,1.8µM*
O=C(Nc1nnc(-c2ccccc2)o1)c1cc(Cl)sc1Cl,4%,14%,?,1%,-3%,-4%
CC(/C=N/NC(=O)Cc1cccs1)=C\c1ccccc1,?,?,.,2.7µM*,?,3.5µM*
COc1cccc(CNc2nc3ccccc3n2C)c1O,1µM*,?,.,9.5µM*,9.2µM*,1.8µM*
CC(=O)Nc1ccc(S(=O)(=O)N2CCN(Cc3cccs3)CC2)cc1,-6%,?,-25%,-9%,-8%,-9%
COc1ccccc1Nc1nc(NCC(C)C)nc(N)c1[N+](=O)[O-],-3%,8.2µM*,.,-5%,-7%,-10%
CC(=O)OCC(=O)N1N=C(c2ccc3ccccc3c2)CC1c1ccccc1 (centres undefined),?,21%,22%,-11%,8%,3.2µM*
O=C(Nc1nc2ccccc2s1)c1cccc(N2C(=O)CCC2=O)c1,-5%,7%,.,-1%,-7%,4%

# Compound activity as filed in PubChem.
